30 compounds from PubChem BioAssay (EPA / NIEHS) can be followed below.

Structures are written as SMILES. Calls of active or inactive are those of the source. Rule for the calls: active = hit-call score of the fitted dose curve at least 0.9, where 1 is the maximum; inactive = score below 0.9.

The nature of this assay: APR_HepG2_CellCycleArrest_72hr: Apredica 72-hour HepG2 Assay for Cell Cycle Arrest (AID 2282914). Conditions: high-content imaging, actives raise or lower the signal. The method in brief:
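HepG2 cells exposed 72 h in duplicate to 0.39–200 uM compound, 0.5% DMSO final. Formaldehyde-fixed, Hoechst 33342-stained nuclei imaged at 20x, six fields per well; DNA content per valid cell quantified by cell-cycle image analysis, bidirectional fit versus DMSO.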
Take `C=CCc1ccc(O)c(OC)c1`: the outcome was inactive. For the compound `O=c1c(O)c(-c2ccc(O)c(O)c2)oc2cc(O)cc(O)c12`, the AC50 is 103 µM (active). Take `CCCCC(CC)COC(=O)CC(C(=O)OCC(CC)CCCC)S(=O)(=O)O` (stereo not given): the call was inactive. Regarding `CCOC(=O)C(C)(C)Oc1ccc(Cl)cc1`, the result was inactive.

`Oc1ccc2c(c1)OC[C@@H](N1CCC(O)(c3ccc(F)cc3)CC1)[C@H]2O`: the compound was classed as inactive. Take `NC(=O)Cn1c(=O)cc(CCN2CCN(c3nccc4sccc34)CC2)c2ccc(F)cc21`: the compound was called inactive.

Turning to `CNCc1cc(F)ccc1Oc1ccc(Cl)c(Cl)c1`, the call was inactive. Take `Cc1cccc(Nc2cc(Cl)nc(SCC(=O)O)n2)c1C`: the call was inactive. Same read-out and setting: the entry for `CCOC(=O)CCC(=O)OCC` is “inactive”. Regarding `CCNc1cccc(C)c1`, the call was inactive. For the compound `Nc1ccc2c(c1)C(=O)c1ccccc1C2=O`, the AC50 was 16.1 µM (active). Take `NS(=O)(=O)c1cc2c(cc1Cl)NCNS2(=O)=O`: the call was inactive.

Turning to `CCCCCCCCCCCCCO`, the AC50 is 52.3 µM (active). For `CN1CCCC1=O`, the outcome was inactive. Consider `C1CCC(SSC2CCCCC2)CC1`, for which the AC50 was 62 µM (active). As to `COCCOC[C@H](CC1(C(=O)NC2CCC(C(=O)O)CC2)CCCC1)C(=O)Oc1ccc2c(c1)CCC2` (stereo not given in full), the compound was called inactive.

`O=C(N[C@@H](Cc1ccccc1)[C@@H](O)C(=O)N1C[C@@H](O)[C@@H](O)C1)c1cc2cc(Cl)ccc2[nH]1`: the AC50 was 91.7 µM (active). Take `CCCCCCCCCCCCCCCC`: the compound was called inactive. Still for that read-out and setting: the entry for `O=C(O)Cc1ccccc1Nc1c(Cl)cccc1Cl` is “inactive”; for `O=C(O)CCCCC(=O)O` it is “inactive”. With `CC(C)c1ccc(C(=O)N=C(N)N)cc1S(C)(=O)=O`, the outcome was inactive.

On to `Nc1ccc(S(=O)(=O)c2ccc(N)cc2)cc1`, for which the result was inactive.

With `Cc1ccc(Cl)cc1`, the result was inactive. Consider `CC(=O)OCCOCCOCCOC(C)=O`, for which the call was inactive. `CC1=C(/C=C/C(C)=C/C=C/C(C)=C/CO)C(C)(C)CCC1`: the AC50 is 56.3 µM (active). As for `Nc1nc(N)c2nc(CNc3ccc(C(=O)N[C@@H](CCC(=O)O)C(=O)O)cc3)cnc2n1`, the outcome was inactive. The same measure, in the same setting: the entry for `CCCCCCOCCO` is “inactive”. `COc1ccc2c(c1)c(CC(=O)O)c(C)n2C(=O)c1ccc(Cl)cc1`: the AC50 was 100 µM (active). In the case of `FC(F)(F)C(F)(F)C(F)(F)C(F)(F)C(F)(F)C(F)(F)CCI`, the compound was classed as inactive. On the same count and under the same terms, with `C=CCOC(=O)c1ccccc1C(=O)OCC=C` the entry was “inactive”.
